# From PubChem
# PP1 counter: PP1-alpha (human) inhibition in PP5 counter-screen. P62136. purified PP1alpha, OMFP fluorescence. inhibition, % at 6.7 µM. hit rate 0.9% among 320,000;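 active = inhibition above the mean inhibition of all tested compounds plus 3 SD, computed separately for each screening campaign, cut at about 15% in these data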
# Target sequence (P62136 whole entry, looked up): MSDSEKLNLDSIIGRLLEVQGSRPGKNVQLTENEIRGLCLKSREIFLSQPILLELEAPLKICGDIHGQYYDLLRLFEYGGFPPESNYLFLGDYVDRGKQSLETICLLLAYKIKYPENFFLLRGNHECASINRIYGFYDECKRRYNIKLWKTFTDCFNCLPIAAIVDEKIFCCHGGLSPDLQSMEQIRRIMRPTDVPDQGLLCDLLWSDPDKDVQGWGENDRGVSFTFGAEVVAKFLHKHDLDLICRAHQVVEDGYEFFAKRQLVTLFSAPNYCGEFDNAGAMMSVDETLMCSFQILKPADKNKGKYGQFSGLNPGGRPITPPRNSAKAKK
# PAFAH1B3 FP inh: inhibitors of human PAFAH1B3. hit rate 0.28% among 340,000. recombinant PAFAH1B3, FP-rhodamine probe, fluorescence polarization. inhibition, % at 3.39 µM. Q15102;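 active = inhibition above the screen-wide average of all tested compounds plus 3 SD, cut at about 25% in these data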;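 also: 0% = enzyme with DMSO only and 100% = wells lacking PAFAH1B3 protein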
# PP5 primary: PP5 (human) phosphatase inhibition. P53041. purified PP5c, OMFP substrate fluorescence. inhibition, % at 6.7 µM. hit rate 0.18% among 320,000. AID 1987;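 active = inhibition above the campaign's mean inhibition across all tested compounds plus 3 SD, cut at about 9.5% in these data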;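 also: 0% = DMSO only and 100% = 100 µM cantharidin control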
# PAFAH2 FP inh: PAFAH2 (human) inhibition; Q99487; recombinant PAFAH2, FP-rhodamine activity probe, fluorescence polarization; inhibition, % at 3.39 µM; hit rate 0.99% among 340,000;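 active = inhibition above the mean over all tested compounds plus 3 SD, cut at about 30% in these data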;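 also: inhibitors block probe labeling of enzyme so polarization drops; 0% = enzyme with DMSO and 100% = wells lacking PAFAH2 protein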
# pPAFAH FP inh: pPAFAH (human) enzyme inhibition; Q13093; recombinant pPAFAH, FP-rhodamine probe fluorescence polarization; inhibition, % at 3.39 µM; hit rate 1.5% among 330,000; AID 463082;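 active = inhibition above the mean inhibition across the screen plus 3 SD, cut at about 25% in these data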;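 also: inhibitors block binding of the rhodamine activity-based probe so polarization drops; 0% = enzyme with DMSO and 100% = wells lacking pPAFAH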
# PAFAH1B2 inh: PAFAH1B2 (human) inhibition; recombinant PAFAH1B2, FP-rhodamine activity probe, fluorescence polarization; inhibition, % at 3.39 µM; hit rate 1.2% among 340,000; P68402;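 active = inhibition above the mean of all tested compounds plus 3 SD, cut at about 24% in these data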;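 also: 0% = enzyme with DMSO and 100% = wells lacking PAFAH1B2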
# Target sequence (P68402 whole entry, looked up): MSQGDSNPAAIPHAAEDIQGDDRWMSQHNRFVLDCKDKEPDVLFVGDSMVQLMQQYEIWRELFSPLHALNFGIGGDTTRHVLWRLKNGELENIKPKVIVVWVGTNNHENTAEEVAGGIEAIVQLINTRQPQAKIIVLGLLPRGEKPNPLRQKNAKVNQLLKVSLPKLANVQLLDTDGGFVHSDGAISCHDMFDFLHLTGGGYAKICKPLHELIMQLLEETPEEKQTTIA
# The depositor's hits bear a star; x = no result shown. Compounds with a hit are over-represented: about 3.4% of the library has one in this group of screens.
SMILES,PP1 counter,PAFAH1B3 FP inh,PP5 primary,PAFAH2 FP inh,pPAFAH FP inh,PAFAH1B2 inh
CN(C(=O)c1ccc(NC(=O)Cc2ccc(NC(=O)C3CCCN(C(=O)CCc4ccccc4)C3)cc2)cc1)C1CC1 (configuration not stated),-4,1,1,14,4,1
COc1cc(C2c3c(-c4cc(Cl)c(C)cc4O)n[nH]c3C(=O)N2Cc2cccnc2)ccc1O (configuration not stated),10,6,4,-8,11,3
COc1ccc(Cn2nnnc2C(c2cc3cccc(C)c3[nH]c2=O)N2CCN(C)CC2)cc1 (configuration not stated),4,-1,-3,-4,6,29*
CC(C)(C)C(=O)COC(=O)c1cc(-c2cccnc2)nc2ccccc12,0,5,0,-1,0,-2
Cc1ccc(C(=O)OCC(=O)Nc2sc3c(c2C#N)CCCC3)cc1NC(=O)c1ccco1,11,-25,-1,13,21,-3
CCN(CC)CCNC(=O)c1cc(Nc2ccc(OC)c(OC)c2)nc2ccccc12,-4,0,2,-12,-2,4
Cn1ncc(Cl)c1C(=O)N1CCC(Cc2ccccc2)CC1,-2,2,3,5,5,5
CC(=O)NC12CC3CC(C1)CC(C(=O)NCc1ccc(C)cc1)(C3)C2,-1,-3,-1,14,-2,1
CC(=O)c1ccc(NC(=O)COC(=O)C2C3CC4OC(=O)C2C4C3)cc1 (configuration not stated),0,6,1,25,0,-6
O=C(CNC(c1ccccc1)c1ccccc1)Nc1ccccc1Br,1,-3,0,6,32*,4
O=C(O)C1CCCN(S(=O)(=O)c2ccc(Cl)s2)C1 (configuration not stated),-1,6,1,-2,4,29*
COc1ccc(/C=C/C(=O)NC(=S)NNC(=O)c2c(-c3ccccc3)noc2C)cc1,17*,8,4,5,17,4
CC1Cc2ccccc2N1Cc1cccc([N+](=O)[O-])c1 (configuration not stated),3,10,0,-5,8,6
O=C(CSc1ccc(-c2ccccn2)nn1)N1CCCC1,-6,-4,0,-2,-4,1
O=C(OCCc1cc2ccccc2c(=O)o1)c1ccc2c(c1)OCO2,-3,0,1,8,5,0
CC(CCc1ccccc1)NC(=O)COC(=O)C12CC3CC(CC(Br)(C3)C1)C2 (configuration not stated),2,7,2,-6,4,45*
CCOC(=O)Cc1cc(=O)n2[nH]cc(-c3ccc(Cl)cc3)c2n1,6,0,2,4,32*,5
COc1ccc(OC)c(NC(=O)COC(=O)/C=C/c2ccccc2Cl)c1,4,7,3,7,23,-3
COc1ccc2nc(C)cc(SCC(=O)N/N=C/c3ccc(O)c(O)c3)c2c1,4,11,2,19,29*,2
COc1ccc(CCNc2ncnc3c2[nH]c2cc(OC)c(OC)cc23)cc1OC,1,15,1,12,28*,12
O=C(OCc1ccc([N+](=O)[O-])cc1)C1CC(=O)N(Cc2ccccc2)C1 (configuration not stated),x,7,x,-7,4,6
CCN(CC)S(=O)(=O)c1ccc(C(=O)Nc2nnc(CSC)o2)cc1,8,5,0,-3,4,-1
CCC(OC(=O)c1nsc(Cl)c1Cl)C(=O)NCc1cccs1 (configuration not stated),-1,-1,1,0,28*,0
CCCN(CC(=O)Nc1ccccc1C)C(=O)c1ccc(OCc2c(C)noc2C)cc1,x,5,x,-5,x,-3
CN(CC(=O)Nc1ccc(Cl)cc1)C(=O)CCc1nc2sc3c(c2c(=O)[nH]1)CCCC3,-1,-7,-3,-2,6,7
SMILES,PP1 counter,PAFAH1B3 FP inh,PP5 primary,PAFAH2 FP inh,pPAFAH FP inh,PAFAH1B2 inh
Cc1ccc(S(=O)(=O)N2[C@@H](c3ccc(C(C)C)cc3)C(C(=O)O)=C[C@H]2C(C)(C)C)cc1,x,-3,x,5,13,28*
COc1cc(/C=C/C(=O)OCC(=O)c2ccc(OC(F)F)cc2)ccc1O,x,5,x,12,8,8
Cc1cccc2c(N=Nc3ccc(S(=O)(=O)Nc4ccc(Cl)cc4)cc3[N+](=O)[O-])c(O)[nH]c12,0,3,-2,-20,33*,-6
C[C@H](CO)N1C[C@H](C)[C@@H](CN(C)C(=O)NC2CCCCC2)Oc2c(NC(=O)Nc3ccc4c(c3)OCO4)cccc2C1=O,x,15,x,7,1,1
O=S(=O)(NCCSc1ccccn1)c1ccc(Br)cc1,6,9,2,10,4,25*
CC(NC(=O)c1ccccc1NS(=O)(=O)c1ccc(CCC(=O)O)cc1)c1ccccc1 (configuration not stated),0,6,-2,2,3,28*
CCc1ccc(S(=O)(=O)/N=C2\C=C(NS(=O)(=O)c3ccccc3)C(=O)c3ccccc32)cc1,x,6,x,34*,x,0
O=C(/C=C/c1ccccc1[N+](=O)[O-])Nc1cc(S(=O)(=O)N2CCOCC2)ccc1N1CCOCC1,x,10,x,5,x,-2
C[C@H](CO)N1C[C@H](C)[C@H](CN(C)Cc2ccc(-c3ccccc3)cc2)Oc2ccc(NS(=O)(=O)c3ccccc3)cc2CC1=O,x,-1,x,0,34*,5
CCN(c1ccc(OC)cc1)S(=O)(=O)c1ccc(-c2ccc(=O)[nH]n2)o1,-4,-3,0,3,2,4
C[C@H]1CN(CCc2ccccc2)C(=O)[C@@H]1CC(=O)NCc1ccccc1,-2,5,0,9,4,2
Cc1ccc(CNC(=O)c2ccc(OCC(C)C)cc2)n1C,x,8,x,15,x,-1
CCC(CC)CN1CCN=C1Nc1ccccc1,4,-6,4,1,2,-1
Cc1nc(NC(=O)c2ccccc2)sc1-c1csc(Nc2ccc(C(=O)O)cc2)n1,x,29*,x,32*,x,16
C[C@@H](NC(=O)c1cc2c([nH]c3ccccc32)c(-c2ccccc2)n1)C(=O)O,1,5,0,6,-1,0
O=C1C2CCCN2C(=O)N1CCCN1CCN(c2ccc([N+](=O)[O-])cc2)CC1 (configuration not stated),-2,4,1,-4,29*,0
CC(C)(C)OC(=O)NCCCC[C@H](NC(=O)c1[nH]cnc1C(=O)N[C@@H](Cc1ccccc1)C(=O)OC(C)(C)C)C(=O)OC(C)(C)C,15*,-10,9,-5,6,-9
CCn1c(C)c(C(C)=O)c(NCc2ccccc2)nc1=S,2,3,-1,4,26*,15
O=C(Nc1ccccc1Sc1ccccc1)c1ccccc1F,2,9,1,1,31*,-3
C=CCNS(=O)(=O)c1cc(S(=O)(=O)NCC=C)c(OC)cc1OC,-2,7,1,-1,3,2
CCOC(=O)CSc1nc2ccc(N3CCOCC3)cc2c(=O)n1Cc1ccc2c(c1)OCO2,1,x,1,x,32*,x
